Screening results (PubChem BioAssay)
An excerpt weighted towards active compounds, which were near 3.8% of everything screened.
Jurkat NFkB inh – lowers PMA/ionomycin-induced NF-kB signal in Jurkat cells. PMA/ionomycin-induced NF-kB luciferase reporter, luminescence. inhibition, % at 4 µM. 330,000 tested, 0.53% active. AID 435003; in the data active means inhibition above about 50%
697 NFkB inh – inhibitors of the PMA/ionomycin-induced NF-kB reporter in 697 B cells | 330,000 tested, 0.33% active | AID 435022 | 697 B-cell NF-kB luciferase reporter, 16 h | inhibition, % at 4 µM; in the data active means inhibition above about 35%
Beta apoptosis – blocks beta cell apoptosis; protection from apoptosis, % (test concentration not listed); INS-1E cytokine-induced death, ATP luminescence, 48 h; percent of positive-control rescue, neutral wells zero; 300,000 tested, 0.8% active;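 active means Every replicate reaches about 75%, or at least half do and their mean reaches it too, limit read from the data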;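 further: 0% = cytokine-treated negative control wells and 100% = positive control rescue; higher means more ATP so stronger rescue from cytokine killing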
NTR1 agonist – NTR1 (human) agonism | P30989 | NTR1-U2OS beta-arrestin-GFP spot imaging, agonist mode | activation, % at 20 µM | 330,000 tested, 0.17% active;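 active means activation at or above 40% of the spot to cytoplasm intensity ratio, with at least 20 cells analyzed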;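 further: 0% = DMSO without peptide and 100% = 100 nM NTR1 peptide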
Target sequence (P30989 whole entry, looked up): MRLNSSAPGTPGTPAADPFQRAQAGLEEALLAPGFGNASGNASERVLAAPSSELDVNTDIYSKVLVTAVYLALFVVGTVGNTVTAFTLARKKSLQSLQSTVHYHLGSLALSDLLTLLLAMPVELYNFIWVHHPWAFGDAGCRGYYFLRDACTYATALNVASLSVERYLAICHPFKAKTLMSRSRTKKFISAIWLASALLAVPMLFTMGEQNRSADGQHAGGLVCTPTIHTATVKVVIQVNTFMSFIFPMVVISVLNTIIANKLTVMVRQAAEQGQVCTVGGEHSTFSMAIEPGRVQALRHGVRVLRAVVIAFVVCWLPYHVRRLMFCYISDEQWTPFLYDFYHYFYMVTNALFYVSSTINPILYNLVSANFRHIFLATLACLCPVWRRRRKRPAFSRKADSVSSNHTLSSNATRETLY
Bfl-1 A1 inh – inhibitors of the anti-apoptotic protein A1, read as caspase activation | MEF A1-2A-BIM cells, Caspase-Glo 3/7 luminescence, 3 h; percent of clofoctol response, vehicle zero | caspase activation, % (test concentration not listed) | AID 2462 | 330,000 tested, 0.066% active;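 active means over half of replicate activation scores above 10%, or exactly half above 10 with the replicate mean above 10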
Mdm2 MdmX PPI – inhibitors of human Mdm2/MdmX interaction. SaOS-2 split-luciferase Mdm2/MdmX complementation, luminescence. inhibition, % at 8 µM. 330,000 tested, 3% active. AID 485346;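 active means inhibition of at least 50% at 8 µM in the primary screen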
Active calls of the source: *; u = inconclusive; x = no result given.

SMILES | Jurkat NFkB inh | 697 NFkB inh | Beta apoptosis | NTR1 agonist | Bfl-1 A1 inh | Mdm2 MdmX PPI
COc1cccc(/C=N/NC(=O)c2cc3cc([N+](=O)[O-])ccc3s2)c1O | x | x | 82* | x | u | x
COC(=O)C1=C(C(=O)OC)[C@@H]2N(Cc3ccccc3)c3ccccc3[C@@]23C[C@@H](C(=O)OC)N(C(=O)C2CCC2)C3=N1 | 4 | -4 | 5 | 4 | -2 | 27
N/C(=N\OC(=O)c1ccco1)c1ccc(Cl)cc1 | -91 | -143 | 4 | 0 | -7 | -16
CCC(C)NC(=S)Nc1ccc2nc(N3CCOCC3)cc(C)c2c1 (stereo not given) | -41 | -47 | 6 | 4 | 0 | 3
Cc1ccccc1Nc1nc(N)nc(CN(C)c2ccccc2)n1 | 0 | -1 | -1 | -6 | -1 | 24
CCSc1ccc(-c2nn(-c3ccccc3)cc2/C=C(/C#N)C(=O)NC)cc1 | x | x | -2 | x | 8.3* | x
O=C(COC(=O)/C=C/c1cccc(Cl)c1Cl)Nc1ccc2[nH]c(=O)[nH]c2c1 | -4 | -10 | -4 | -1 | 16* | 2
Cc1ccc(S(=O)(=O)N2CCOCC2)cc1C(=O)OCCOc1cccc(Cl)c1 | -5 | -22 | 3 | 2 | 1 | 12
Cc1ccc2nc(-c3cccc(SC4CCCCC4)c3)c(NCc3ccccc3)n2c1 | -17 | -53 | x | 39 | x | 22
Cc1ccc(N=Nc2ccc(O)c3ncccc23)cc1 | x | x | 102* | x | -1 | x
COc1ccc(S(=O)(=O)Nc2ccc(O)c3ccccc23)cc1 | 24 | 29 | 124* | 2 | -1 | 47
Cc1nc2ccc(NS(=O)(=O)c3ccc4c(c3)OCCO4)cc2s1 | 14 | -5 | 123* | 0 | 0 | -9
CC(C)N1CCN(C(=O)c2ccc([N+](=O)[O-])cc2)CC1 | 0 | -5 | 2 | 2 | -1 | -34
O=C1C(Nc2ccccc2)=C(N2CCCCC2)C(=O)c2ccccc21 | -8 | 12 | 83* | -3 | -1 | 42
Cc1sc2cc3c(c(C(=O)c4ccccc4)[n+]2c1C)-c1cccc2cccc-3c12 | x | x | 100* | x | -1 | x
CN(C)S(=O)(=O)c1cccc(CSCc2cccc(S(=O)(=O)N(C)C)c2)c1 | 45 | -23 | 108* | 1 | 0 | 2
Cc1ccc(S(=O)(=O)N2CCOCC2)cc1NC(=O)COc1ccccc1Cc1ccccc1 | -11 | -14 | -6 | 3 | 0 | -11
CCCOc1ccc(CSc2nc3ccccc3[nH]2)cc1 | -23 | -77 | 112* | 2 | -6 | -184
Cc1ccc(S(=O)(=O)c2nc(S(C)(=O)=O)sc2N2CCCCCC2)cc1 | 4 | -24 | -12 | 1 | -1 | -10
Cc1cc(N/N=C/c2ccc(F)cc2)nc(-n2nc(C)cc2C)n1 | 4 | -13 | 110* | 4 | 0 | 13
COc1cccc(/C=N/NC(=O)c2c(-c3ccccc3)noc2C)c1O | 14 | -14 | 87* | 1 | 1 | 34
CC(=O)Nc1ccc(S(=O)(=O)NC2=C(N3CCN(C)CC3)C(=O)c3ccccc3C2=O)cc1 | 29 | -11 | 99* | 1 | 0 | 27
COc1ccccc1/C=C/c1nc2ccccc2c(=O)o1 | x | x | 1 | x | -6 | x
CN(C)CCCN(C(=O)c1ccc(S(=O)(=O)N2CCc3ccccc32)cc1)c1nc2ccc(F)cc2s1 | -2 | 8 | -7 | 1 | 0 | 34
C#CCOCCOCCOCCNc1nc(N2CCN(C(=O)CCCCCCCCCCNC(=O)[C@H](CCCCN)n3cc(C[C@@H](C)CC)nn3)CC2)nc(N2CCN(C(=O)CCCCCCCCCCNC(=O)[C@H](CCCCN)n3cc(C[C@@H](C)CC)nn3)CC2)n1 | x | x | 114* | x | 1 | x
SMILES | Jurkat NFkB inh | 697 NFkB inh | Beta apoptosis | NTR1 agonist | Bfl-1 A1 inh | Mdm2 MdmX PPI
Cc1ccc(-n2c(-c3ccccc3)c[n+]3c2CCC3)cc1 | 35 | 23 | 109* | 2 | 0 | -7
O=C(Nc1ccc2c(c1)OCO2)c1cc(Cl)ccn1 | -140 | -134 | 2 | -1 | -13 | -101
CC1(C)CC(N2CCN(Cc3ccccc3)CC2)=CC(=[N+]2CCCCC2)C1 | 47 | -15 | 109* | 0 | -1 | 36
Cc1ccc(NC(=O)c2[nH]cnc2C(=O)NN)cc1 | -4 | -13 | -1 | 0 | 0 | -4
O=C(N/N=C/c1ccccc1)c1c(O)c2ccccc2[nH]c1=O | -49 | -106 | 124* | 1 | -3 | 38
COc1ccc(/C(C)=N/NC(=O)CNC(=O)c2cccnc2)c(OC)c1 | 8 | 7 | 1 | -1 | 0 | -16
COc1ccccc1OCCCCOc1ccccc1C(C)=O | 13 | -9 | 100* | 2 | -1 | 26
COc1ccc(S(=O)(=O)N(C(=O)c2ccco2)c2cc3sc(=O)oc3c3ccccc23)cc1 | 8 | -24 | 98* | 3 | 1 | 47
Cc1ccc(S(=O)(=O)N(C(=O)c2ccco2)c2cc3sc(=O)oc3c3ccccc23)cc1 | -4 | -13 | 53 | 5 | 0 | 16
CCCCC(CC)CO (stereo not given) | 3 | 9 | x | 8 | x | 8
Cc1cc(NC(=O)CCN2CCC(C)CC2)ccc1Br | 8 | -1 | -12 | -1 | -2 | 1
CCCCNC(=O)C1(O)c2cc(Br)ccc2NC(=O)N1c1cccc(OC)c1 (stereo not given) | 5 | 2 | -3 | 0 | 1 | 29
CN(C)S(=O)(=O)c1ccc(N2C(=O)CC2(/C=C/c2ccccc2)C(=O)NC2CCCC2)cc1 (stereo not given) | 6 | -9 | 5 | 1 | 0 | 15
COc1ccc(OCC(=O)Nc2ccc3c(c2)nc(CCN2CCC(C)CC2)n3C)cc1 | -17 | -4 | x | 1 | 1 | 9
CC1CN(S(=O)(=O)c2cc(C(=O)N(C)Cc3cccs3)ccc2Cl)CC(C)O1 (stereo not given) | 2 | 8 | -4 | 0 | -1 | 15
COc1ccc(/C=C/C(=O)NC(=S)NCCc2ccc(OC)c(OC)c2)cc1 | -8 | -3 | 20 | 1 | 7.2* | 31
CC(C)(C)n1ncc2c(=O)n(Cc3cccc(Cn4cnc5c(cnn5C(C)(C)C)c4=O)c3F)cnc21 | -2 | -1 | 87* | 8 | -1 | 36
COc1cc(/C=C2/C(=N)N3C=CSC3=NC2=O)ccc1OCCCOc1cc(C)ccc1C | -14 | 3 | 13 | 4 | 8.5* | 4
CSc1ncccc1C(=O)OCC(=O)N1CCc2ccccc21 | -28 | -4 | -3 | 3 | 0 | 4
Cc1ccc(NC2=C(N3CCCCC3)C(=O)c3ccccc3C2=O)cc1 | -1 | 3 | 76* | 1 | 0 | 35
